Assay outcomes deposited in PubChem BioAssay by National Center for Advancing Translational Sciences (NCATS).
An excerpt weighted towards active compounds, which were near 18% of everything screened.
Gal4-VP16 FLuc – Gal4-VP16 reporter inhibition counter-screen. hit rate 3.5% among 310,000. AID 2546. Potency, µM (titrated, usually from 53.6 µM), for inactives: top-dose activity, negative = inhibition, actives largely listed as inhibitors. Drosophila S2 Gal4-VP16 UAS-luciferase, luminescence, 20 h;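 further: Gal4-VP16 expression switched on by copper sulfate through the metallothionein promoter; potency means the concentration at half of the fitted maximal effect; nearly all actives have a fitted effect of over 50% in size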
DT40 TDP1 CPT – growth inhibition of DT40 Tdp1-/-;hTDP1 cells with camptothecin (screen for TDP1 inhibitors). Potency, µM (doses to about 46.2 µM), without a hit: at the top dose activity change, negative = growth inhibition, usual class: inhibitors. hit rate 12% among 420,000. chicken DT40 Tdp1-/-;hTDP1 cells + 20 nM CPT, ATP luminescence, 48 h; further: potency means the concentration at half of the fitted maximal effect; nearly all actives have a fitted effect of over 55% in size
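Chicken DT40 Tdp1-/- cells complemented with human TDP1, 400 cells/well, exposed to compounds plus 20 nM camptothecin for at least 48 h at 37 C; viability read as ATP content by CellTiter-Glo luminescence.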
LDHA block – blocks human lactate dehydrogenase A | P00338 | purified LDHA, NADH/diaphorase-resazurin fluorescence; stronger effect = lower value | activity change, % (values are at about 110 or 230 µM) | hit rate 0.15% among 480,000; in the data active means activity change below about -30%; inconclusive means mostly about -25% to -30%;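 further: plate controls were DMSO wells for no effect and wells without enzyme for full effect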
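Remaining NADH was detected by diaphorase (0.133 mg/mL) converting 37 µM resazurin to fluorescent resorufin, read at 0 and 20 minutes. The preceding 5-minute room-temperature reaction used 2 nM LDHA, 0.2 mM sodium pyruvate and 0.06 mM NADH at pH 7.4.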
RORgamma inh – ROR gamma (mouse) transcription inhibition | Drosophila S2 Gal4-RORgamma UAS-luciferase reporter, 20 h | Potency, µM (titrated, usually from 53.6 µM), for inactives: top-dose activity change, negative = inhibition, actives largely listed as inhibitors | hit rate 5.4% among 310,000; further: potency means the concentration at half of the fitted maximal effect; nearly all actives have a fitted effect of over 60% in size
Target sequence (P51450 whole entry, looked up, the tested form may be a part): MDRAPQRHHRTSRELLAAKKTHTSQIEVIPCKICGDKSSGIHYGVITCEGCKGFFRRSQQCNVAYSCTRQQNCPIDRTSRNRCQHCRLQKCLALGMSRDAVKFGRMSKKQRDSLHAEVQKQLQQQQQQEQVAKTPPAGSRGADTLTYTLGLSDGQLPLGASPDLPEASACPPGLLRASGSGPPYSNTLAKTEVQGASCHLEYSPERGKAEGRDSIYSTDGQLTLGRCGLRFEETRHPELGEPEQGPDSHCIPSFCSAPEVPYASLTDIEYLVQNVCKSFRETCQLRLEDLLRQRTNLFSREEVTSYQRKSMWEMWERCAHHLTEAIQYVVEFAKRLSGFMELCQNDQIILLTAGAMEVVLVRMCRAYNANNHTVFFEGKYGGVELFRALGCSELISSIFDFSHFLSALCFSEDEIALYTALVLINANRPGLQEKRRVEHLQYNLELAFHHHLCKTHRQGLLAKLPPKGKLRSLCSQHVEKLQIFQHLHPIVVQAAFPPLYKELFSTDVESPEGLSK
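Read-out: Photinus luciferase luminescence; inhibitors lower reporter signal. Insect Schneider cells with Gal4-ROR gamma fusion under metallothionein promoter, UAS reporter; 700 uM final copper sulfate induction, 20 hr, ambient temperature.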
IL1B secr inh – inhibitors of inflammasome signaling (IL-1 beta secretion) | activity change, % at 57.5 µM | THP-1 LPS/ATP IL-1B secretion, AlphaLISA, 16 h; stronger effect = lower value | hit rate 4.7% among 360,000; in the data active means activity change below about -50%; inconclusive means mostly about -30% to -49%
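Secreted IL-1B measured by AlphaLISA bead assay after 16 h compound exposure of THP-1 cells; compounds (final up to 57.5 uM) added 1 h before LPS (250 ng/mL) and ATP (1.25 mM) stimulation; lower signal means less secretion.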
DT40 TDP1 no CPT – qHTS for Inhibitors of human tyrosyl-DNA phosphodiesterase 1 (TDP1): qHTS in cells in absence of CPT. hit rate 15% among 420,000. AID 686978, 2013. Potency, µM (doses to about 46.2 µM), for inactives: at the top dose activity change, negative = growth inhibition, actives largely listed as inhibitors. DT40 Tdp1-/- hTDP1 cells, no CPT, ATP luminescence, 48 h; further: potency means the concentration at half of the fitted maximal effect; nearly all actives have a fitted effect of over 55% in size
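DT40 Tdp1-/-;hTDP1 cells, no CPT (DMSO vehicle only), 400 cells/well; compounds pin-transferred; ≥48 hr, 37 °C; CellTiter-Glo 30 min RT dark, luminescence read.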
Numbers without * were called inactive; ? = inconclusive; nt = no result given; [ ] = another dose, or the depositor's remark. Unless noted, the call rests on the fitted dose curve; in most records, active means well fitted curve in the direction sought with a large enough effect; inconclusive means small, poorly fitted or top-dose-only effect, or another doubt; inactive means no such curve, though single readings can be large; an effect the other way counts as inactive or inconclusive. Unless noted, on the % scale 0 is the no-effect control and ±100 the full control effect.

SMILES	Gal4-VP16 FLuc	DT40 TDP1 CPT	LDHA block	RORgamma inh	IL1B secr inh	DT40 TDP1 no CPT
O=C(c1ccc2c(c1)nc1n2CCCC1)N1CCN(c2ccccc2)CC1	nt	nt	-3.1	nt	nt	nt
CCCCCn1c(CCC(=O)O)nc2c1c(=O)[nH]c(=O)n2CCCC	nt	nt	-2.8	nt	nt	nt
CCN(CC)C(=O)C1=C(C)N(Cc2ccc(C(C)(C)C)cc2)C(=O)C(CC(=O)NCc2ccco2)C1 (stereo unspecified)	nt	?	-2.8	nt	?	23.1µM*
COc1cc(OC)c(NC(=O)CSCc2cc(=O)n3cc(C)ccc3n2)cc1Cl	nt	nt	-0.6	nt	nt	nt
C[C@H](NC(N)=O)C(=O)Nc1ccc(N2CCOCC2)c(S(=O)(=O)Nc2ccc(Cl)cc2)c1	nt	20.6µM*	-2.6	nt	-0.6	?
Cc1ccc(-c2cc(C(=O)N(C)C)c3ccccc3n2)c(C)c1	nt	nt	-9.5	nt	nt	nt
COc1ccccc1CNC(=O)CSc1ccc(-c2sc(-c3ccccc3)nc2C)nn1	nt	?	-7.4	nt	nt	18.4µM*
Oc1ccc(-c2csc(-c3cccnc3)n2)cc1O	4.8%	18.4µM*	30.6	2.8%	-77.7*	23.1µM*
N#Cc1ccccc1-c1ccc(C(=O)O)o1	nt	nt	-1.9	nt	nt	nt
CCCCn1c(=N)c(C(=O)NC2CCCCC2)cc2c(=O)n3cccc(C)c3nc21	nt	6.3%	1.2	nt	nt	-0.2%
CCCN1CCN(CCCNC(=O)c2cc3c(=O)n(C)c4ccccc4c3n2C)CC1	-7.5%	?	4.1	-39.0%	-22.2	?
Cc1cc(C)n(-c2nc3c(c(=O)n(CCN4CCOCC4)c(=O)n3C)n2CCC(C)C)n1	nt	nt	-0.4	nt	nt	nt
O=[N+]([O-])c1ccc(NNS(=O)(=O)c2ccccc2)c([N+](=O)[O-])c1	nt	nt	-0.3	nt	nt	nt
Cc1cc2c(c(=O)n1Cc1ccco1)C(C(C)C)C(C#N)=C(N)O2 (stereo unspecified)	nt	nt	-3.4	nt	nt	nt
COc1ccccc1C=NNC(=O)c1ccccc1OCCOc1ccccc1	nt	?	3.7	nt	?	?
O=C(NCCCOC1CCCCC1)C1CCCO1 (stereo unspecified)	nt	nt	-0.5	nt	nt	nt
O=C(CC12CC3CC(CC(C3)C1)C2)NCC(=O)OCc1cc(=O)oc2ccc3ccccc3c12	-19.9%	?	-0.8	-21.2%	-9.0	18.4µM*
COc1ccnc(NCc2cccnc2)c1C#N	0.6%	2.8%	-5.9	0.8%	15.1	29.1µM*
Cc1ccc(C(=O)N/C(=C\c2ccc(-c3ccc([N+](=O)[O-])cc3)o2)C(=O)NC2CCS(=O)(=O)C2)cc1 (stereo unspecified)	-19.5%	20.6µM*	-6.5	2.5%	-17.5	?
O=C(NCCN1CCOCC1)c1sc2ccccc2c1Cl	27.6%	7.1%	-10.5	-11.5%	20.0	?
COc1ccccc1NC(=O)c1cc2c(CO)cnc(C)c2oc1=Nc1cccc(C(N)=O)c1	0.0%	5.17µM*	-2.8	-4.2%	8.9	1.84µM*
Cn1cccc1/C=N/NC(=O)Cc1ccccc1	7.4%	-4.8%	5.5	8.7%	-6.7	-10.2%
Cc1ccccc1C(=O)Nc1sc(C)c(C)c1C(=O)c1ccccc1	8.2%	?	-5.4	4.8%	-19.7	?
CN(CC(=O)Nc1ccc(Cl)c(C(F)(F)F)c1)C(=O)COc1cccc2cccnc12	nt	?	0.8	nt	-7.0	?
c1ccc2c(c1)Cc1cccnc1-2	nt	nt	-14.6	nt	nt	nt
SMILES	Gal4-VP16 FLuc	DT40 TDP1 CPT	LDHA block	RORgamma inh	IL1B secr inh	DT40 TDP1 no CPT
COC(=O)c1[nH]c2ccccc2c1NC(=O)CN1CCC2(CC1)OCCO2	nt	nt	1.2	nt	nt	nt
O=C(Nc1ccncc1)c1ccc(Cl)c(S(=O)(=O)N2CCCC2)c1	nt	?	-13.4	nt	51.5	25.9µM*
Cc1ccc(-n2ncc3c(N4CCN(c5ccccc5)CC4)ncnc32)c(C)c1	-17.8%	5.8µM*	-12.7	20.5%	-69.2*	4.61µM*
CCOc1ccc(-c2[nH]ncc2-c2ccc(Cl)cc2)c(O)c1	?	16.4µM*	1.3	11.2µM*	-8.2	?
Cn1c2ccccc2c(=O)c2cc(C#Cc3ccccn3)ccc21	?	-18.2%	0.3	?	12.1	?
CC(C)NC(=O)C1CCCN(c2ncnc3onc(-c4ccc(F)cc4)c23)C1 (stereo unspecified)	nt	-5.5%	-6.7	nt	nt	-19.8%
COC(=O)CNC(=O)c1cccc(C)c1	nt	nt	0.0	nt	nt	nt
COc1ccc(NC(=O)CN(c2ccccc2)S(=O)(=O)c2ccccc2)c(OC)c1	-14.7%	?	-0.2	26.7%	9.5	?
COc1ccc(N2C(=O)/C(=C/c3ccc([N+](=O)[O-])cc3)N=C2C)c(OC)c1	7.94µM*	3.66µM*	-2.4	?	7.8	2.06µM*
CC1CCCCC1NC(=O)CCCCCn1c(=S)[nH]c2ccsc2c1=O (stereo unspecified)	?	-10.3%	-4.7	11.2µM*	6.1	?
N#Cc1cc2sc3nc4ccccc4n3c2cc1C#N	-16.8%	nt	nt	19.8%	nt	nt
COc1cc(Br)c(-c2sc(Nc3ccccc3)n[n+]2-c2ccc(F)cc2)cc1OC	-19.9%	-1.2%	0.2	6.31µM*	-13.1	-27.8%
Cc1ccc(S(=O)c2ccc(C)cc2)cc1	-13.3%	-8.1%	-7.4	-0.1%	-5.5	-18.0%
CCN(CC)CCNC(=O)c1cc2c(=O)n(C)c3cc(Cl)ccc3c2s1	nt	?	-6.3	nt	nt	20.6µM*
C[C@H](NC(=O)c1[nH]cnc1C(=O)Nc1ccc(CNC(=O)OC(C)(C)C)cc1)C(=O)OCc1ccccc1	?	?	-8.9	?	1.1	18.4µM*
CC(=O)NN1C(=O)c2ccc3c4c(ccc(c24)C1=O)C(=O)N(NC(C)=O)C3=O	11.2µM*	?	14.9	11.2µM*	82.5	?
CC(C)c1ccc(NC(=O)c2ccc(NS(C)(=O)=O)cc2)cc1	1.5%	2.91µM*	-6.1	?	-9.6	4.61µM*
Nc1nc(-c2ccc(C(=O)O)cc2)cs1	7.5%	13.8%	-5.6	2.7%	11.3	-6.8%
CN(C)C(=O)CCc1ccc2c3c([nH]c2c1)[C@]1(CCc2ccccc2)[C@@H](C(=O)N2CCCCC2)C[C@H](CC(=O)NCc2cccc(C(F)(F)F)c2)C(=O)N1CC3	nt	?	-4.7	nt	-71.0*	20.6µM*
CCOP(=O)(c1ccccc1)c1nc(-c2ccccc2C)oc1NCc1ccccc1 (stereo unspecified)	6.2%	?	-4.2	14.5%	15.2	23.1µM*
CCOc1ccc(CSC(=N)N)cc1[N+](=O)[O-]	-6.8%	23.1µM*	-13.5	1.1%	-96.6*	?
COc1cccc(/C=C/C(=O)c2ccc3c(c2)OCCO3)c1OC	?	4.11µM*	-7.9	11.2µM*	-99.3*	?
Cc1cccc(C(=O)NNC(=O)c2ccc(-c3ccccc3)cc2)c1	0.2%	?	-8.2	-3.2%	-2.1	?
CCN(C(=O)C1CCCN(c2ncnc3c2nc2n3CCCCC2)C1)c1cccc(C)c1 (stereo unspecified)	nt	11.6µM*	-0.4	nt	nt	5.8µM*
CN(C)c1ccc(CNc2nc3ccccc3n2C)cc1	nt	-21.1%	1.0	nt	-11.6	?
NC(=S)COc1ccccc1	-18.7%	14.4%	0.4	22.4µM*	13.9	0.3%
